# Screens as filed in PubChem BioAssay.
# An excerpt weighted towards active compounds, which were near 18% of everything screened.
# TDP1 cell CPT: qHTS for Inhibitors of human tyrosyl-DNA phosphodiesterase 1 (TDP1): qHTS in cells in presence of CPT; chicken DT40 Tdp1-/-;hTDP1 cells + 20 nM CPT, ATP luminescence, 48 h; Potency, µM (series often up to 46.2 µM), for inactives: top-dose activity change, negative = growth inhibition, actives largely listed as inhibitors; hit rate 12% among 420,000; further: potency means the concentration at half of the fitted maximal effect; nearly all actives have a fitted effect of over 55% in size
#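 Cell growth measured by CellTiter-Glo luminescence after a minimum 48 h, 37 C compound exposure with 20 nM CPT in Tdp1-knockout DT40 cells stably expressing hTDP1, seeded 400/well; qHTS titration format.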
# LDHA block: qHTS assay for inhibitors of human lactate dehydrogenase. activity change, % (values are at about 110 or 230 µM). purified LDHA, NADH/diaphorase-resazurin fluorescence; active compounds read low. L-lactate dehydrogenase A chain (Homo sapiens), P00338. hit rate 0.15% among 480,000; in the data active means activity change below about -30%; inconclusive means mostly about -25% to -30%;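 further: plate controls were DMSO wells for no effect and wells without enzyme for full effect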
#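 Enzyme activity of human lactate dehydrogenase 5 (2 nM; 0.06 mM NADH, 0.2 mM pyruvate, 5 min, RT) is measured via a resazurin/diaphorase fluorescence readout of residual NADH.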
# Gal4-VP16 FLuc: VP16 counterscreen qHTS for inhibitors of ROR gamma transcriptional activity; Drosophila S2 Gal4-VP16 UAS-luciferase, luminescence, 20 h; Potency, µM (top dose mostly 53.6 µM), for the others: top-dose activity, negative = inhibition, hits mostly inhibitors; hit rate 3.5% among 310,000;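 further: Gal4-VP16 expression switched on by copper sulfate through the metallothionein promoter; potency means the concentration at half of the fitted maximal effect; nearly all actives have a fitted effect of over 50% in size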
# TDP1 cell noCPT: qHTS for Inhibitors of human tyrosyl-DNA phosphodiesterase 1 (TDP1): qHTS in cells in absence of CPT; DT40 Tdp1-/- hTDP1 cells, no CPT, ATP luminescence, 48 h; AID 686978, 2013; Potency, µM (series often up to 46.2 µM), for the others: at the top dose activity change, negative = growth inhibition, actives largely listed as inhibitors; hit rate 15% among 420,000; further: potency means the concentration at half of the fitted maximal effect; nearly all actives have a fitted effect of over 55% in size
#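 Growth of hTDP1-complemented DT40 Tdp1-knockout cells is measured by ATP luminescence after at least 48 hr compound exposure at 37 °C, with DMSO substituting for the 20 nM CPT used in the parallel screen.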
# RORg inh: qHTS for inhibitors of ROR gamma transcriptional activity. Drosophila S2 Gal4-RORgamma UAS-luciferase reporter, 20 h. AID 2551, 2010. Potency, µM (titrated, usually from 53.6 µM), for the others: top-dose activity change, negative = inhibition, actives largely listed as inhibitors. hit rate 5.4% among 310,000; further: potency means the concentration at half of the fitted maximal effect; nearly all actives have a fitted effect of over 60% in size
# Target sequence (P51450 whole entry, looked up, the tested form may be a part): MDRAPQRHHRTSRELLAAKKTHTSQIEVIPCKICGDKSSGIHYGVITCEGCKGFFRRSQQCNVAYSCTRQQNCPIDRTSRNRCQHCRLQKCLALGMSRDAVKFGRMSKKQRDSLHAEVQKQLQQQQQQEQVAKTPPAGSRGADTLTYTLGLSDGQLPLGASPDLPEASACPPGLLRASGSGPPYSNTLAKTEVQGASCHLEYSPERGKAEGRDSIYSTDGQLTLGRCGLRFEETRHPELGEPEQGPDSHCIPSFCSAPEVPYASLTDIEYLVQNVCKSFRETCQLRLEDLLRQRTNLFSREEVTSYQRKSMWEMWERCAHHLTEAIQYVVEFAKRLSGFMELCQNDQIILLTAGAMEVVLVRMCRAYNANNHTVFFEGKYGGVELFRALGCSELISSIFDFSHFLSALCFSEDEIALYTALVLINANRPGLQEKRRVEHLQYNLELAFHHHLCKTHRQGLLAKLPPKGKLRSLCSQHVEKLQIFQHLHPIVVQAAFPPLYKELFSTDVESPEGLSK
#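 Stably transfected Drosophila Schneider cells are the test system, with ROR gamma fused to Gal4 and luciferase under UAS control; luminescence is read after 20 hr of 700 uM copper sulfate induction at ambient temperature.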
# IL1B secr inh: qHTS for Inhibitors of Inflammasome Signaling: IL-1-beta AlphaLISA Primary Screen. THP-1 LPS/ATP IL-1B secretion, AlphaLISA, 16 h; active compounds read low. activity change, % at 57.5 µM. hit rate 4.7% among 360,000. AID 743279, 2014; in the data active means activity change below about -50%; inconclusive means mostly about -30% to -49%
#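 Secreted IL-1B measured by AlphaLISA bead assay after 16 h compound exposure of THP-1 cells; compounds (final up to 57.5 uM) added 1 h before LPS (250 ng/mL) and ATP (1.25 mM) stimulation; lower signal means less secretion.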
# Numbers without * were called inactive; u = inconclusive; x = no result shown; [ ] = remark or other dose. Unless noted, the call rests on the fitted dose curve; in most records, active means well fitted curve in the direction sought with a large enough effect; inconclusive means small, poorly fitted or top-dose-only effect, or another doubt; inactive means no such curve, though single readings can be large; an effect the other way counts as inactive or inconclusive. Unless noted, on the % scale 0 is the no-effect control and ±100 the full control effect.
SMILES,TDP1 cell CPT,LDHA block,Gal4-VP16 FLuc,TDP1 cell noCPT,RORg inh,IL1B secr inh
Cc1ccc(S(=O)(=O)c2ncccc2[N+](=O)[O-])cc1,1.2µM*,2,5.6µM*,0.65µM*,5.6µM*,-102*
C=CCNc1oc(-c2ccc(OC)cc2)nc1C#N,16µM*,-3,u,u,u,-22
Cc1cccc(C(=O)Nc2ccc(NC(=O)c3ccco3)cc2O)c1,x,5,x,x,x,x
O=C1Cc2c([nH]c3ccc([N+](=O)[O-])cc23)-c2ccccc2N1,1.8µM*,-2,x,1.8µM*,x,-99*
COc1ccccc1/C=C/C(=O)Nc1cccc(S(=O)(=O)NC2=NCCCCC2)c1,u,-2,-11%,u,u,-57*
COc1cc(/C=C2/SC(N)=NC2=O)ccc1Oc1ccc([N+](=O)[O-])cc1[N+](=O)[O-],3.3µM*,-2,u,2.9µM*,-12%,8
COc1cc(Cl)c(C)cc1NC(=O)CCCN1C(=O)C(c2ccccc2)Oc2cccnc21 (stereo unspecified),26µM*,-6,x,21µM*,x,x
CCOC(=O)c1sc(Nc2cccc(Cl)c2)nc1C,-13%,-9,-12%,u,0%,-87*
COc1ccc(OC)c(NC(=O)NNC(=O)CCCOc2ccc(Cl)cc2C)c1,u,-3,-4%,u,23%,-55*
NC(c1ccc(F)cc1)c1ccccc1I (stereo unspecified),x,14,x,x,x,x
COc1ccc(NC(=O)C[C@H]2C(=O)N(c3ccc(Br)cc3)C[C@@H]2C)cc1,u,-6,x,u,x,-3
O=C(Nc1ccccc1F)c1coc(=O)c(Br)c1,0.52µM*,-8,u,1.6µM*,13%,0
Cn1c(=O)c2c(nc(OC3CCCCCC3)n2C)n(C)c1=O,u,-8,x,u,x,-8
COc1ccc(-c2oc(=O)c3cc(OC)c(OC)cc3c2/C=C/c2ccc(OC(C)=O)cc2)cc1,21µM*,7,x,9.2µM*,x,-25
Cc1ccc(/C=C2/Sc3ccccc3N(CC(=O)NCCCOC(C)C)C2=O)cc1,u,-7,-14%,u,42%,u
CCC(=O)OCC(=O)[C@@]1(OC(=O)CC)[C@@H](C)C[C@H]2[C@@H]3CCC4=CC(=O)C=C[C@]4(C)[C@@]3(Cl)[C@@H](O)C[C@@]21C,24µM*,-4,x,16µM*,x,-58*
O=C(NC12CC3CC(CC(C3)C1)C2)c1ccc(-c2cccc(Cl)c2)o1,u,-5,-2%,u,0%,5
Cc1ccc2[nH]c(=O)c3cc(C(=O)N(C)c4ccccc4C)sc3c2c1,u,-3,-6%,10µM*,-24%,u
O=C(/C=C/c1ccc(N2CCCCC2)c([N+](=O)[O-])c1)c1ccc(O)cc1,u,-14,u,18µM*,11µM*,-95*
O=C(Cn1c(=O)[nH]c2ccccc2c1=O)N1CCN(c2ccccc2F)CC1,x,-3,x,x,x,x
CCc1cc(=O)n(CC(=O)Nc2cccc(OC)c2)c(-c2ccccc2)n1,x,-11,x,x,x,x
COc1cc(/C=N/NC(=O)COc2cccc(F)c2)ccc1OS(=O)(=O)c1ccc(C)cc1,18µM*,-9,4%,26µM*,40%,3
CN1CCN(c2ccc(CNS(=O)(=O)c3ccccc3)cc2)CC1,7%,-4,-1%,-29%,0%,x
CCCn1nc(C(=O)N2CCCCCC2)c2ccccc2c1=O,x,-14,x,x,x,x
Brc1ccccc1-c1nc(-c2ccncc2)no1,x,6,x,x,x,x
SMILES,TDP1 cell CPT,LDHA block,Gal4-VP16 FLuc,TDP1 cell noCPT,RORg inh,IL1B secr inh
Cc1ccc(CNC(=O)c2c(-c3ccccc3)sc3ccccc23)o1,u,-1,x,16µM*,x,-25
COc1ccc(/C=C2\CN(Cc3ccccc3)C/C(=C\c3ccc(OC)cc3)C2=O)cc1,10µM*,5,u,16µM*,-24%,-29
Cc1onc(-c2ccccc2Cl)c1C(=O)Nc1nc2ccc(S(C)(=O)=O)cc2s1,8.2µM*,-9,-8%,9.2µM*,21%,-2
CCOC(=O)CCc1c(C)nc2c(c(C)nn2C(C)(C)C)c1C,u,0,4%,u,-1%,6
CCc1ccc(S(=O)(=O)Nc2cccc(-c3ccc(OC)nn3)c2)s1,12µM*,1,x,9.2µM*,x,x
CCOc1cc(N2CCOCC2)c(OCC)cc1NC(=O)COC(=O)c1ccc(Cl)cc1N,5.8µM*,1,x,u,x,51
Cc1cccc(NC(=S)NCc2ccc(F)cc2)c1C,-4%,-6,5µM*,-8%,3.5µM*,-10
COc1ccc(C(=O)N(C)CCCC2CCCC2)cc1OC1CCN(C(C)C)CC1,u,0,-1%,u,-17%,u
COc1ccc(-c2nc(N3CCOCC3)nc3n[nH]c(N)c23)cc1,18µM*,-5,-16%,18µM*,-14%,-70*
COCCn1c(=O)c2c(nc(-n3nc(C)cc3C)n2CC(C)C)n(C)c1=O,x,-10,x,x,x,x
C=CC(=O)N=c1sc2ccccc2n1-c1ccccc1,2.6µM*,-7,u,2.6µM*,10µM*,-104*
O=C(CSc1ncc(-c2ccc(F)cc2)o1)NC1CCCC1,x,-7,x,x,x,x
O=C(N/N=C1\CCc2ccccc21)c1ccncc1,3%,2,-7%,-30%,-24%,-5
COc1ccc(-n2c3c(c(=O)[nH]c2=O)C(C(F)(F)F)(C(F)(F)F)N=C(CC(C)C)N3)cc1,-25%,-3,-3%,-16%,0%,13
CCCCCn1c(=S)[nH]c2cc(C(=O)N3CCN(C(=O)OCC)CC3)ccc2c1=O,-23%,-5,u,u,u,55
